Laboratory results from PubChem BioAssay (NCATS).
“And” between values parts separate entries of the source, which are not always exact repeats. Equal entries are not always repeated. Inconclusive results are not listed. The source holds several records for some structures; these can differ, active in one and inactive in another. The source made the active and inactive calls. Unless noted, the call rests on the fitted dose curve; in most records, active means well fitted curve in the direction sought with a large enough effect; inconclusive means small, poorly fitted or top-dose-only effect, or another doubt; inactive means no such curve, though single readings can be large; an effect the other way counts as inactive or inconclusive.

Columns and labels:
[1] = biological target: ATP-dependent 6-phosphofructokinase (Trypanosoma brucei brucei) (UniProt O15648); test: qHTS Assay to Find Inhibitors of T. brucei phosphofructokinase: hit validation (AID 492961);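 further: luminescence reports ADP formed as PFK phosphorylates fructose-6-phosphate with ATP; on the % scale 0 is the no-effect control and ±100 the full control effect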
Outline: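 Inhibition of parasite PFK is measured as reduced ADP formation, quantified via luciferase after ATP depletion. Assay used 0.1 mM ATP, 0.5 mM F6P, 1.25 nM enzyme, 45 min incubation.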

[2] = biological target: Luciferin 4-monooxygenase (Photinus pyralis) (UniProt P08659); test: Biochemical firefly luciferase enzyme assay for NPC (AID 624030); further: nearly all actives have a fitted effect of over 70% in size; further: potency means the concentration at half of the fitted maximal effect
Outline: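 Purified P. pyralis luciferase at 10 nM in 50 mM Tris Acetate (final), luminescence read within 5 minutes of enzyme addition to compounds. Activity normalised to PTC124 versus DMSO; concentration-response curves classed by r2, magnitude and activity.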

[3] = S16 Schwann cell PMP22 intronic element beta-lactamase assay (AID 624044; calls by dose curve; further: nearly all actives have a fitted effect of over 15% in size; further: potency means the concentration at half of the fitted maximal effect;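 on ratio activity, negative = inhibition: 0% = DMSO and -100% = potassium clavulanate positive control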); details: S16 rat Schwann cells, PMP22 element beta-lactamase FRET, 24 h; ratio activity, negative = inhibition: at 38.3 µM (top of the series)
Outline: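 Rat S16 Schwann cells with beta-Lac driven by a PMP22 intronic element, compound-treated 24 h at 37 °C. LiveBLAzer FRET B/G read: 460 nm normalized to potassium clavulanate vs DMSO; 535 nm FRET as viability; concentration-effect curves classified.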

[4] = qHTS profiling for inhibitors of Plasmodium falciparum proliferation (AID 504749); further: potency means the concentration at half of the fitted maximal effect;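 on activity, negative = inhibition: 0% = DMSO vehicle and full inhibition = artemisinin control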; on all read-outs here: nearly all actives have a fitted effect of over 60% in size; details: P. falciparum in erythrocytes, SYBR Green DNA, 72 h; for activity, negative = inhibition: at 28.7 µM (top of the series)
Outline: (§1)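 P. falciparum-infected erythrocytes (0.3% parasitemia, 2.5% hematocrit) incubated with compound 72 h at 37 C, 5% CO2. Parasite DNA detected by SYBR Green after lysis, overnight at room temperature; normalised to 0.29 uM artemisinin and DMSO.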

CP211 = test: as above; details: P. falciparum in erythrocytes, SYBR Green DNA, 72 h; series mostly up to 28.7 µM
Outline: as §1

CP238 = test: as above; details: P. falciparum in erythrocytes, SYBR Green DNA, 72 h; series mostly up to 28.7 µM
Outline: as §1

CP286 = test: as above; details: P. falciparum in erythrocytes, SYBR Green DNA, 72 h; series mostly up to 28.7 µM
Outline: as §1

DFO2036 = test: as above; details: P. falciparum in erythrocytes, SYBR Green DNA, 72 h; series mostly up to 28.7 µM
Outline: as §1

Dd2 = test: as above; details: P. falciparum in erythrocytes, SYBR Green DNA, 72 h; series mostly up to 28.7 µM
Outline: as §1

FAB9 = test: as above; details: P. falciparum in erythrocytes, SYBR Green DNA, 72 h; series mostly up to 28.7 µM
Outline: as §1

JCK = test: as above; details: P. falciparum in erythrocytes, SYBR Green DNA, 72 h; series mostly up to 28.7 µM
Outline: as §1

N140 = test: as above; details: P. falciparum in erythrocytes, SYBR Green DNA, 72 h; series mostly up to 28.7 µM
Outline: as §1

PC49 = test: as above; details: P. falciparum in erythrocytes, SYBR Green DNA, 72 h; series mostly up to 28.7 µM
Outline: as §1

CP192 = test: as above; details: P. falciparum in erythrocytes, SYBR Green DNA, 72 h; series mostly up to 28.7 µM
Outline: as §1

CP201 = test: as above; details: P. falciparum in erythrocytes, SYBR Green DNA, 72 h; series mostly up to 28.7 µM
Outline: as §1

CP262 = test: as above; details: P. falciparum in erythrocytes, SYBR Green DNA, 72 h; series mostly up to 28.7 µM
Outline: as §1

CP269 = test: as above; details: P. falciparum in erythrocytes, SYBR Green DNA, 72 h; series mostly up to 28.7 µM
Outline: as §1

CP315 = test: as above; details: P. falciparum in erythrocytes, SYBR Green DNA, 72 h; series mostly up to 28.7 µM
Outline: as §1

CP325 = test: as above; details: P. falciparum in erythrocytes, SYBR Green DNA, 72 h; series mostly up to 28.7 µM
Outline: as §1

CP329 = test: as above; details: P. falciparum in erythrocytes, SYBR Green DNA, 72 h; series mostly up to 28.7 µM
Outline: as §1

ATP-dependent 6-phosphofructokinase (Trypanosoma brucei brucei), sequence (O15648 whole entry, looked up): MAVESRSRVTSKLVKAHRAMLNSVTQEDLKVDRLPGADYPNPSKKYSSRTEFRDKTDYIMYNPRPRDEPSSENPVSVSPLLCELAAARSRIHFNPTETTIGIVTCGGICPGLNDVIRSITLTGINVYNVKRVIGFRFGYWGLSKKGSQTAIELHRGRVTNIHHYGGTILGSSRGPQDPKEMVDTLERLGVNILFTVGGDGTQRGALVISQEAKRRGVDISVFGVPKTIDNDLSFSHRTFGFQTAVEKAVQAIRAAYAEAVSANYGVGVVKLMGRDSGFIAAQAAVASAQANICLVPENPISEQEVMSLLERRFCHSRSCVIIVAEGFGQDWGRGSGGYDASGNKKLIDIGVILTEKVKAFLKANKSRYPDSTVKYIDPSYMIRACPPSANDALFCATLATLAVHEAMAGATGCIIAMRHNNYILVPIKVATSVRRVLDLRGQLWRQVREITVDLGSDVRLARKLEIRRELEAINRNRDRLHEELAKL
Luciferin 4-monooxygenase (Photinus pyralis), sequence (P08659 whole entry, looked up): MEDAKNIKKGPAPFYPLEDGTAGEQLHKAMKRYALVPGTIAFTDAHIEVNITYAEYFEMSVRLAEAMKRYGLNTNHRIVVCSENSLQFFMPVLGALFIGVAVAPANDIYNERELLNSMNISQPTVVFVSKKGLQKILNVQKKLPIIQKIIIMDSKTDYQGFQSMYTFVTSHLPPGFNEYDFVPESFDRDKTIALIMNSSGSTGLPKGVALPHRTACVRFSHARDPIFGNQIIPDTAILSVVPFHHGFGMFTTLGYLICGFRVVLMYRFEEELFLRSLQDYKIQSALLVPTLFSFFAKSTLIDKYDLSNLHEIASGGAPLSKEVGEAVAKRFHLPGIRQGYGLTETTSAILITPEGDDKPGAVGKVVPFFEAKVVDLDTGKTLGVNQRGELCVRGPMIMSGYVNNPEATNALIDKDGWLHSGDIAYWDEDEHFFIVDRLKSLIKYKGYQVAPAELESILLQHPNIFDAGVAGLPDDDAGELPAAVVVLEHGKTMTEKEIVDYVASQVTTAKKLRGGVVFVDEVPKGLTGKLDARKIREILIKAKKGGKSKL

CC(C)C(=O)OCC(=O)[C@@]12OC(C3CCCCC3)O[C@@H]1CC1C3CCC4=CC(=O)C=C[C@]4(C)C3[C@@H](O)C[C@@]12C (stereo partly drawn)
active: Potency ([4]; parasite line A) 0.794 µM | Potency ([4]; parasite line B) 0.562 µM | Potency (CP211) 1.35 µM | Potency (CP238) 1 µM | Potency (CP286) 0.794 µM | Potency (DFO2036) 0.501 µM | Potency (Dd2) 1.41 µM | Potency (FAB9) 2 µM | Potency (JCK) 2.51 µM | Potency (N140) 0.794 µM | Potency (PC49) 1.12 µM
inactive: Potency [1] | Potency [2] | Potency [3]

CC(=O)O[C@]1(C(C)=O)CCC2C3CCC4=CC(=O)CCC4(C)C3(F)C(O)CC21C (stereo partly drawn)
inactive: Potency [1] | Potency [2] | Potency [3] | activity, negative = inhibition ([4]; parasite line A) 7.47% | activity, negative = inhibition ([4]; parasite line B) -19% | Potency (CP192) | Potency (CP201) | Potency (CP211) | Potency (CP238) | Potency (CP262) | Potency (CP269) | Potency (CP286) | Potency (CP315) | Potency (CP325) | Potency (CP329) | Potency (DFO2036) | Potency (Dd2) | Potency (FAB9) | Potency (JCK) | Potency (N140) | Potency (PC49)

CCCCCOC(=O)Nc1nc(=O)n(C2O[C@H](C)[C@@H](O)[C@@H]2O)cc1F (stereo partly drawn)
inactive: Potency [1] | Potency [2] | Potency [3] | activity, negative = inhibition ([4]; parasite line A) -10.4% | activity, negative = inhibition ([4]; parasite line B) 12.5% | Potency (CP192) | Potency (CP201) | Potency (CP211) | Potency (CP238) | Potency (CP262) | Potency (CP269) | Potency (CP286) | Potency (CP315) | Potency (CP325) | Potency (CP329) | Potency (DFO2036) | Potency (Dd2) | Potency (FAB9) | Potency (JCK) | Potency (N140) | Potency (PC49)

C[C@@H](O)[C@@H]1C(=O)N2C(C(=O)O)=C([C@H]3CCCO3)S[C@H]12
inactive: Potency [1] | Potency [2] | Potency [3] | activity, negative = inhibition ([4]; parasite line A) -3.21% | activity, negative = inhibition ([4]; parasite line B) 2.27% | Potency (CP192) | Potency (CP211) | Potency (CP238) | Potency (CP262) | Potency (CP269) | Potency (CP286) | Potency (CP315) | Potency (CP325) | Potency (CP329) | Potency (DFO2036) | Potency (Dd2) | Potency (FAB9) | Potency (JCK) | Potency (N140) | Potency (PC49)

NC(CSSCC(N)C(=O)O)C(=O)O (stereo not drawn)
inactive: Potency [1] | Potency [2] | Potency [3] | activity, negative = inhibition ([4]; parasite line A) 5.04% | activity, negative = inhibition ([4]; parasite line B) 19% | Potency (CP201) | Potency (CP211) | Potency (CP238) | Potency (CP262) | Potency (CP269) | Potency (CP286) | Potency (CP315) | Potency (CP325) | Potency (CP329) | Potency (DFO2036) | Potency (Dd2) | Potency (FAB9) | Potency (JCK) | Potency (N140) | Potency (PC49)

CNC1=CN(O)C(c2ccccc2)=c2cc(Cl)ccc2=N1
4.26 µM (active) and inactive: Potency (CP201)
active: Potency ([4]; parasite line A) 3.55 µM | Potency ([4]; parasite line B) 2.24 µM and 11.2 µM | Potency (CP192) 4.26 µM | Potency (CP211) 4.26 µM | Potency (CP269) 3.79 µM | Potency (CP286) 4.47 µM | Potency (CP315) 1.9 µM | Potency (DFO2036) 3.16 µM | Potency (FAB9) 2.51 µM
inactive: Potency [1] | Potency [2] | Potency [3] | Potency (CP238) | Potency (CP262) | Potency (Dd2) | Potency (JCK) | Potency (PC49)
3.79 µM (active) and inactive: Potency (CP329)

CCCC(=O)Nc1c(I)cc(I)c(C[C@H](CC)C(=O)O)c1I
inactive: Potency [1] | Potency [2] | Potency [3] | activity, negative = inhibition ([4]; parasite line A) 2.81% | activity, negative = inhibition ([4]; parasite line B) -1.24% | Potency (CP192) | Potency (CP201) | Potency (CP211) | Potency (CP238) | Potency (CP262) | Potency (CP269) | Potency (CP286) | Potency (CP315) | Potency (CP325) | Potency (CP329) | Potency (DFO2036) | Potency (Dd2) | Potency (FAB9) | Potency (JCK) | Potency (N140) | Potency (PC49)

CCN(CC)C(=O)[C@@]1(c2ccccc2)C[C@@H]1CN
inactive: Potency [1] | Potency [2] | Potency [3] | activity, negative = inhibition ([4]; parasite line A) 3.47% | activity, negative = inhibition ([4]; parasite line B) 2.1% | Potency (CP192) | Potency (CP201) | Potency (CP211) | Potency (CP238) | Potency (CP262) | Potency (CP269) | Potency (CP286) | Potency (CP315) | Potency (CP325) | Potency (CP329) | Potency (DFO2036) | Potency (Dd2) | Potency (FAB9) | Potency (JCK) | Potency (N140) | Potency (PC49)

COc1ccc2cc1Oc1cc3c(cc1OC)CC[N+](C)(C)C3Cc1ccc(cc1)Oc1c(OC)c(OC)cc3c1C(C2)[N+](C)(C)CC3 (stereo not drawn)
inactive: Potency [1] | Potency [2] | Potency [3] | activity, negative = inhibition ([4]; parasite line A) 13.3% | activity, negative = inhibition ([4]; parasite line B) 0.155% | Potency (CP192) | Potency (CP201) | Potency (CP211) | Potency (CP238) | Potency (CP262) | Potency (CP269) | Potency (CP286) | Potency (CP315) | Potency (CP325) | Potency (CP329) | Potency (DFO2036) | Potency (Dd2) | Potency (FAB9) | Potency (JCK) | Potency (N140) | Potency (PC49)

COc1cc(/C=C2\CCC/C(=C\c3ccc(O)c(OC)c3)C2=O)ccc1O
inactive: Potency [1] | Potency (CP262)
active: Potency [3] 25.1 µM | Potency ([4]; parasite line A) 11.2 µM | Potency ([4]; parasite line B) 10 µM | Potency (CP211) 16.9 µM | Potency (CP238) 10 µM | Potency (CP269) 10.7 µM | Potency (CP315) 19 µM | Potency (DFO2036) 11.2 µM | Potency (Dd2) 11.2 µM | Potency (JCK) 10 µM | Potency (N140) 11.2 µM | Potency (PC49) 11.2 µM

O=C(O)Cc1sc(-c2ccc(Cl)cc2)nc1-c1ccccc1
inactive: Potency [1] | Potency [3] | activity, negative = inhibition ([4]; parasite line A) 4.11% | activity, negative = inhibition ([4]; parasite line B) -3.92% | Potency (CP192) | Potency (CP201) | Potency (CP211) | Potency (CP238) | Potency (CP262) | Potency (CP269) | Potency (CP286) | Potency (CP315) | Potency (CP325) | Potency (CP329) | Potency (DFO2036) | Potency (Dd2) | Potency (FAB9) | Potency (JCK) | Potency (N140) | Potency (PC49)
active: Potency [2] 25.6 µM
